# Test results from PubChem BioAssay AID720513 (Broad Institute, 2013).
# About 480 (23%) of roughly 2,100 compounds were called active. Another 5% or so got no clear call; they are omitted. Not all results are given here. Potency and affinity values are given separately. Unmarked numbers belong to inactive results.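 How the source made its calls: active means fitted curve reaches 40% activation at or below the top valid concentration, in every replicate test; inconclusive means replicate tests disagree on the call; inactive means the rest, including activity in the opposite direction.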
# Assay: PGC1a acetylation increase, cellular AlphaLISA – cell-based, cherry-picked samples, set 6, dose response (AID 720513);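 further: cells made to overexpress flag tagged PGC1a plus GCN5 acetyltransferase by viral infection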
# Details: U2OS PGC1a acetylation AlphaLISA, overnight, 0 = neutral, -100 = inhibitor control; series mostly up to 19.5 µM; activation (acetylation increase): at the top concentration
SMILES,activation (acetylation increase),outcome
CCC(C)NCCOCCOc1ccc(C)cc1OC (stereo not drawn),19.7%,
CCOC(=O)c1c(C)nc2sc3c(=O)n(-c4ccc(OC)cc4)cnc3c2c1-c1ccc(OC)cc1,28.6%,
C[C@H]1CN([C@@H](C)CO)C(=O)c2cc(C#Cc3ccccc3)cnc2O[C@H]1CN(C)C(=O)c1ccccn1,-19.3%,
CC1CN(C2CCN(C(=O)c3cccc(Cl)c3)CC2)CC(C)O1 (stereo not drawn),-9.81%,
CCOC(=O)C1(CC2CCCCO2)CCN(C(=O)Nc2ccc(SC)cc2)CC1 (stereo not drawn),12.1%,
O=C1c2ccccc2C(=O)N1c1ccc(Cc2ccncc2)cc1,-10.4%,
Cc1ccc(CCC(=O)Nc2ccc(Cl)cc2)o1,-15.7%,
Cc1ccc(NC(=O)CC2=NC(=O)C(CC(=O)Nc3ccccc3F)S2)cc1 (stereo not drawn),32.5%,
O=C(O)C1CCCN1S(=O)(=O)c1ccc(Br)s1 (stereo not drawn) (tested in a mixture with another compound),35.3%,
COCCNC(=O)CCc1c(C)nc2c(c(C)nn2-c2ccc(C)c(C)c2)c1C,9.63%,
C[C@H](CO)N1C[C@H](C)[C@@H](CN(C)Cc2cccnc2)Oc2cc(C3=CCCC3)ccc2S1(=O)=O,-34.2%,
Cc1cc(C)n(C(=O)c2ccc([N+](=O)[O-])cc2N)n1,-13%,
COc1ccc(S(=O)(=O)Nc2ccccc2C)cc1C(=O)N1CCOCC1,8.1%,
Cc1ccc(-c2cc(C(=O)N3CCOCC3)c3ccccc3n2)o1,15.8%,
O=C(N=Nc1c(O)[nH]c2ccccc12)c1cc(-c2cccs2)[nH]n1,-2.84%,
COc1ccccc1NC(=O)/C=C1\SCC(=O)N1C,-5.62%,
Oc1c(Cl)cc(CN2CCOCC2)c2cccnc12,-25.2%,
COc1ccc2c3c([nH]c2c1)[C@H](CO)N(C(=O)c1ccncc1)CC31CN(C(=O)c2ccncc2)C1,-3.27%,
Cc1nc(SCC(=O)NC2CCCC2)[nH]c(=O)c1C,9.58%,
Cc1ccc(Cl)c(Cn2cnc3c(cnn3C(C)(C)C)c2=O)c1F,7.54%,
C[C@H](CO)N1C[C@H](C)[C@@H](CN(C)C(=O)CCN2CCCCC2)Oc2ncc(C#Cc3ccccn3)cc2C1=O,13.1% [at 21 µM],

SMILES,activation (acetylation increase),outcome
Cn1nnnc1Sc1ncnc2scc(-c3cc4ccccc4o3)c12,-88.9%,
Cc1ccc(N2C(=O)N(CC(=O)Nc3ccc(C)cc3[N+](=O)[O-])C(=O)C2C)cc1 (stereo not drawn),14.9%,
CC(C)(C)NC(=O)C(=O)NNC(=O)c1cccc([N+](=O)[O-])c1,9.46%,
CC(C)(C)c1ccc(OCC(=O)NNC(=O)Nc2ccccc2)cc1,2.26%,
CCc1ccc(NC(=O)Nc2ccncc2)cc1,-28.2%,
O=C(CC(CC(=O)c1ccc(Br)cc1)c1cccnc1)c1ccc(Br)cc1,-9.39%,
Cc1ccc(NC(=O)c2ccc(NCC3CCCO3)c([N+](=O)[O-])c2)cc1Cl (stereo not drawn),-26%,
N#CC1=C(N)Oc2n[nH]c(-c3ccccc3)c2C1c1ccncc1 (stereo not drawn),-3.54%,
CN(CC(=O)NCC1CCCO1)S(=O)(=O)c1cc(Cl)ccc1Cl (stereo not drawn),0.409% [at 10 µM],
Cc1noc(C)c1CSc1nnc(-c2cccnc2)n1C1CCCCC1C (stereo not drawn),-5.8%,
C/C=C/c1ccc2c(c1)O[C@H](CN(C)C(=O)C1CC1)[C@H](C)CN([C@@H](C)CO)S2(=O)=O,24.5%,
CN(Cc1cnc2nc(N)nc(N)c2n1)c1ccc(C(=O)N[C@@H](CCC(=O)O)C(=O)O)cc1,,inactive
Cc1ccc(S(=O)(=O)C(C#N)c2nc3ccccc3nc2N2CCCC2)cc1 (stereo not drawn),3.64%,
CC(C)(C)OC(=O)N1CCCC(C(=O)Nc2cccc(C(=O)NCc3ccccc3)c2)C1 (stereo not drawn),8.42%,
O=C(NCc1ccc2c(c1)OCO2)c1ccc(NC(=O)C2CCCO2)cc1 (stereo not drawn),15.6%,
CCn1nnc(NC(=O)c2ccc(C(C)(C)C)cc2)n1,11%,
O=C1NC(Nc2nccs2)(C(F)(F)F)C(=O)N1CCc1ccccc1 (stereo not drawn),36.6%,
CC(C)CC(NC(=O)c1ccc(Cl)cc1)C(=O)OCC(=O)c1ccc2c(c1)NC(=O)CO2 (stereo not drawn),-91.4%,
C[C@H]1CN([C@@H](C)CO)C(=O)c2cccc(NC(=O)c3ccncc3)c2O[C@H]1CN(C)C(=O)Nc1ccc2c(c1)OCO2,-14.8%,
C[C@H]1CN([C@@H](C)CO)C(=O)CCCn2nncc2CO[C@@H]1CN(C)C(=O)Nc1ccc2c(c1)OCO2,-9.09%,
C[C@H]1CN([C@@H](C)CO)C(=O)Cc2cc(NS(=O)(=O)c3ccc(F)cc3)ccc2O[C@@H]1CN(C)C(=O)Nc1ccc2c(c1)OCO2,34.1% [at 21 µM],

SMILES,activation (acetylation increase),outcome
Cc1cc(C(=O)Nc2cccc3c2O[C@H](CN(C)C(=O)Nc2ccc4c(c2)OCO4)[C@@H](C)CN([C@H](C)CO)C3=O)n(C)n1,2.12% [at 21 µM],
OCCN(Cc1ccccc1)CC1CCCCC1,28.1%,
O=C(Nc1ccccc1F)N1CCCCN2[C@@H](CO)[C@@H](c3ccc(C#Cc4ccccc4)cc3)[C@@H]2C1,-77.1% [at 21 µM],
CC(=O)Nc1cccc(-c2ccnc3c2CC(C)(C(=O)Nc2ccc(C(C)C)cc2)O3)c1 (stereo not drawn),20.8%,
COc1ccc(NC(=O)C2(C)Cc3c(-c4cccc(NC(C)=O)c4)ccnc3O2)cn1 (stereo not drawn),5.17%,
C[C@@H]1CCCCO[C@@H](CN(C)CC2CC2)[C@@H](C)CN([C@H](C)CO)C(=O)c2cc(NC(=O)C3CCCCC3)ccc2O1,19.2%,
CC(=O)Nc1ccc(C(=O)OC2CCOC2=O)cc1 (stereo not drawn),-33.4%,
NC(=O)c1ccc(NC(=O)C#Cc2ccccc2)cc1,-15.7%,
COc1ccccc1OCCn1c(C(C)O)nc2ccccc21 (stereo not drawn),-2.54%,
COc1ccccc1C(=O)Nc1ccc2c(c1)C(=O)N(C)C[C@H](OC)[C@H](C)CN(CC1CC1)[C@@H](C)CO2,3.86%,
CCCn1c(=O)c2ccccc2n2c(SCc3c(C(=O)OCC)oc4ccccc34)nnc12,21.8%,
CCCCOc1ccc(/C=C/C(=O)OCC(=O)c2c(N)n(C)c(=O)n(C)c2=O)cc1OCC,-26.6% [at 10 µM],
COc1ccccc1-c1ccc([C@@H]2[C@H](CO)N(C(C)=O)C23CN(C(C)=O)C3)cc1,-21.7%,
C[C@H](CO)N1C[C@H](C)[C@H](CN(C)S(=O)(=O)c2ccc(F)cc2)Oc2ccc(NS(=O)(=O)c3cn(C)cn3)cc2C1=O,11.4%,
O=C(Nc1ccc(C(F)(F)F)cc1)N1C[C@@H]2N[C@H](C1)C2c1ccc(-c2cccc(F)c2)cc1 (stereo partly drawn),-102%,
CCN(CC)C(=O)c1ccc(O)c(OC)c1,4.18%,
COc1ccc(NC(=O)N(C)C[C@@H]2OCCCC[C@@H](C)Oc3ccc(NC(=O)Cc4ccccc4)cc3C(=O)N([C@H](C)CO)C[C@@H]2C)cc1,16.1%,
CCCN(C)C[C@H]1OCCCC[C@@H](C)Oc2ccc(NS(=O)(=O)c3ccc(Cl)cc3)cc2C(=O)N([C@@H](C)CO)C[C@H]1C,17.5%,
C[C@@H]1CCCCO[C@H](CN(C)C(=O)Cc2ccccc2)[C@H](C)CN([C@@H](C)CO)C(=O)c2cc(N(C)C)ccc2O1,6.29%,
CC(C)NC(=O)Nc1ccc2c(c1)C(=O)N([C@H](C)CO)C[C@@H](C)[C@H](CN(C)S(=O)(=O)c1ccccc1)OCCCC[C@@H](C)O2,14.8% [at 21 µM],
CC(C)NC(=O)Nc1ccc2c(c1)C(=O)N([C@@H](C)CO)C[C@@H](C)[C@H](CN(C)C(=O)NC(C)C)OCCCC[C@@H](C)O2,5.53%,

SMILES,activation (acetylation increase),outcome
C[C@@H]1CN([C@@H](C)CO)C(=O)c2cc(N(C)C)ccc2O[C@@H](C)CCCCO[C@H]1CN(C)C(=O)c1ccncc1,-3.64%,
C[C@@H]1CCCCO[C@@H](CN(C)C)[C@@H](C)CN([C@H](C)CO)C(=O)c2cc(NS(=O)(=O)c3ccc(Cl)cc3)ccc2O1,21%,
CC(C)NC(=O)Nc1ccc2c(c1)C(=O)N([C@@H](C)CO)C[C@@H](C)[C@H](CN(C)S(=O)(=O)c1ccccc1)OCCCC[C@@H](C)O2,33%,
O=C1CC2CS(=O)(=O)CC2N1c1ccc(Cl)cc1Cl (stereo not drawn),16.7%,
NS(=O)(=O)c1ccc(CCNC2CC(=O)N(Cc3ccccc3)C2=O)cc1 (stereo not drawn),-6.93%,
O=C1CCN(S(=O)(=O)c2ccc(Cl)cc2)N1,22.7%,
Cc1cc(C)n(CCc2nc3c4ccccc4n(CC#N)c(=O)n3n2)n1,0.376%,
Cc1ccc(C(=O)Cn2c(C(=O)OCCO)cc3ccccc32)cc1,28.5%,
COc1cc(C(=O)O)ccc1Cl,-5.01%,
Cc1ccc(Cn2ncc(Cl)c(Cl)c2=O)cc1,-95.1%,
C[C@H](CO)N1C[C@H](C)[C@@H](CN(C)C(=O)Nc2cccc3ccccc23)OCCCC[C@H](C)Oc2ccc(N(C)C)cc2C1=O,20%,
C[C@H]1CCCCO[C@H](CN(C)C(=O)Nc2cccc3ccccc23)[C@@H](C)CN([C@@H](C)CO)C(=O)c2cc(N(C)C)ccc2O1,26.8%,
Cc1ccc(S(=O)(=O)Nc2ccc3c(c2)C(=O)N([C@H](C)CO)C[C@@H](C)[C@@H](CN(C)C(=O)NC(C)C)OCCCC[C@H](C)O3)cc1,31%,
Cc1ccc(S(=O)(=O)Nc2ccc3c(c2)C(=O)N([C@H](C)CO)C[C@H](C)[C@H](CN(C)C(=O)NC(C)C)OCCCC[C@@H](C)O3)cc1,-12.8% [at 21 µM],
Cc1noc(C)c1S(=O)(=O)Nc1ccc2c(c1)C(=O)N([C@H](C)CO)C[C@@H](C)[C@@H](CN(C)S(=O)(=O)c1cccs1)OCCCC[C@H](C)O2,35.5%,
Cc1noc(C)c1S(=O)(=O)Nc1ccc2c(c1)C(=O)N([C@@H](C)CO)C[C@@H](C)[C@@H](CN(C)CC1CCCCC1)OCCCC[C@@H](C)O2,22.1%,
COc1ccc(NC(=O)Nc2ccc3c(c2)C(=O)N([C@H](C)CO)C[C@H](C)[C@@H](CN(C)S(=O)(=O)c2ccc(Cl)cc2)O3)cc1,0.725%,
C=C1CCN(c2ccc(C(=O)NCc3ccccc3)cc2[N+](=O)[O-])CC1,6.43%,
C[C@H]1CN([C@@H](C)CO)C(=O)Cc2cc(NS(=O)(=O)c3ccc(Cl)cc3)ccc2O[C@H]1CN(C)Cc1ccc(-c2ccccc2)cc1,35.3%,
O=C(Nc1ccc(Cl)c(Cl)c1)N[C@@H]1CC[C@H](CCn2cc(C3CC3)nn2)O[C@H]1CO,8.37%,
